ChEMBL document CHEMBL4513156, “CO-ADD screening of NCPRI (Romania) compounds”
Results with a measured potency or affinity are listed apart.

Legend:
[1] = test system: Staphylococcus aureus; conditions: Concentration 32 ug.mL-1; ASSAY_TEST Inhibition of Bacterial Growth; detection method Absorption (OD600); MEDIA CAMHB; plate type 384well; NBS; CORNING #3640; time 18 hr
[2] = test system: Escherichia coli; conditions: Concentration 32 ug.mL-1; ASSAY_TEST Inhibition of Bacterial Growth; detection method Absorption (OD600); MEDIA CAMHB; plate type 384well; NBS; CORNING #3640; time 18 hr

Row | Structure (SMILES) | Inhibition [1] [%] | Inhibition [2] [%]
1 | CC(C)(C)[Si](C)(C)OC[C@H]1[C@H](CC=NNC(=O)c2ccncc2)[C@H](O)C[C@@H]1O[Si](C)(C)C(C)(C)C | 21.42 | 11.91
2 | O=C(N/N=C/C[C@@H]1[C@@H](/C=C/[C@@H](O)COc2cccc(Cl)c2)[C@H](O)C[C@@H]1O)c1ccncc1 | 27.05 | 14.88
3 | COC(=O)CCCCCC[C@@H]1[C@@H](/C=N/NC(=O)c2ccncc2)[C@H](O)C[C@@H]1O | 12.62 | 6.85
4 | O=C(N/N=C/COc1cccc(Cl)c1)c1ccncc1 | 8.36 | 6.4
5 | O=C(NNC(c1ccccc1)(c1ccccc1)c1ccccc1)c1ccncc1 | 1.88 | 5.22
6 | O=C1C[C@@H]2[C@@H](C=NNC(=O)c3ccncc3)[C@@H](C[C@H]2Cl)O1 | 33.55 | 18.72
7 | O=C1C[C@H]2[C@H](/C=N/NC(=O)c3ccncc3)[C@H](C[C@@H]2Cl)O1 | 34.06 | 18.17
8 | O=C(N/N=C1\CC[C@@H]2[C@H]1[C@H](OC(=O)c1ccccc1)C[C@@H]2OC(=O)c1ccccc1)c1ccncc1 | 27.83 | 14.7
9 | O=C(N/N=C1\C[C@@H]2[C@H](COC(c3ccccc3)(c3ccccc3)c3ccccc3)C[C@H](CO)[C@@H]2C1)c1ccncc1 | 13.89 | 6.21
10 | O=C(N/N=C1/C2C[C@H]3C(C2CO)[C@H]13)c1ccncc1 (stereo partly specified) | 21.76 | 11.47
11 | O=C(NN=CC[C@@H]1[C@@H](COC2CCCCO2)[C@H](OC2CCCCO2)C[C@@H]1O)c1ccncc1 (stereo partly specified) | 12.15 | 6.4
12 | COC(=O)CCCCCC[C@@H]1[C@@H](/C=N/NC(=O)c2ccncc2)[C@H](OC(=O)c2ccccc2)C[C@@H]1O | 26.15 | 14.2
13 | COC(=O)C[C@H]1[C@H](/C=N\NC(=O)c2ccncc2)[C@@H](O[Si](C)(C)C(C)(C)C)C[C@@H]1Cl | 29.13 | 13.69
14 | O=C(NNC(=O)[C@@H]1C[C@H](C(=O)O)[C@@H]2CCC[C@@H]21)c1ccncc1 | 31.35 | 13.96
15 | O=C(NN=CC[C@H]1[C@H](CO)[C@@H](O)C[C@H]1O)c1ccncc1 | 21.6 | 12.24
16 | O=C(N/N=C1/C2C[C@H]3C(C2C(=O)O)[C@@H]13)c1ccncc1 (stereo partly specified) | 16.39 | 13.83
17 | O=C(NNC(=O)[C@@H]1C[C@H](C(=O)O)[C@@H]2CC=C[C@@H]21)c1ccncc1 | 32.09 | 14.78
18 | O=C(N/N=C/C[C@@H]1[C@@H](CO)[C@H](O)C[C@@H]1O)c1ccncc1 | 22.27 | 13.16
19 | O=C(N/N=C1/C[C@@H]2[C@H](C1)[C@H](OC(=O)c1ccccc1)C[C@@H]2OC(=O)c1ccccc1)c1ccncc1 | 26.15 | 8.09
20 | O=C(N/N=C/CCCO)c1ccncc1 | 10.52 | 5.12
21 | O=C(NN=CC[C@@H]1[C@@H](/C=C/[C@@H](O)CCc2ccccc2)[C@H](OC(=O)c2ccccc2)C[C@@H]1O)c1ccncc1 | 18.76 | 8.83
22 | O=C(NNC(=O)c1cccc([N+](=O)[O-])c1C(=O)O)c1ccncc1 | 23.26 | 20.08
23 | O=C(NN=C[C@H]1[C@@H]2CCO[C@@H]2C[C@@H]1O)c1ccncc1 | 13.82 | 5.67
24 | O=C(NN=C[C@H]1[C@H]2CC(O)OC[C@H]2C[C@H]1O)c1ccncc1 (stereo partly specified) | 15.22 | 4.63
25 | CC(C)(C)[Si](C)(C)O[C@H](/C=C/[C@@H]1[C@@H](CC=NNC(=O)c2ccncc2)[C@@H](O)C[C@H]1O[Si](C)(C)C(C)(C)C)CCc1ccccc1 | 11.86 | 7.54
26 | O=C(NN=CC[C@@H]1[C@@H](/C=C/[C@@H](O)CCc2ccccc2)[C@H](O)C[C@@H]1O)c1ccncc1 | 16.65 | 9.46
27 | O=C(N/N=C/C[C@@H]1[C@@H](/C=C/[C@@H](O)COc2ccccc2)[C@H](O)C[C@@H]1O)c1ccncc1 | 16.08 | 10.98
28 | O=C(ON/N=C/[C@@H]1[C@@H]2C[C@H](Cl)[C@H]1C[C@H]2O)c1ccncc1 | 25.17 | 12.76
